From PubChem BioAssay
Peg3 promoter – Peg3 promoter-driven luciferase inhibitors, primary screen, cell-based, HeLa, luciferase luminescence. HeLa PEG-Prom luciferase reporter, overnight. inhibition, % at 20 µM. actives 1.7% (n = 360,000);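 active = inhibition of at least 50% at 20 µM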
MITF TRPM1 inh – inhibitors of MITF-dependent TRPM1 promoter reporter, primary screen, cell-based, SK-MEL-5, single point, luciferase | inhibition, % at 12.5 µM | SK-MEL-5 TRPM1 promoter luciferase, 24 h | actives 0.83% (n = 330,000) | AID 488899, 2010;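 active = mean inhibition across replicates of 60% or more, whatever share of single replicates reaches that level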
KKLEB cytotox – cytotoxicity in KKLEB CF airway cells, primary screen, cytotoxicity control for CF NF-kB inhibitor project, cell-based, uHTS, fluorescence assay plates; actives 0.36% (n = 360,000); KKLEB CF airway cells viability, ATPlite luminescence, overnight; hits give low values; cells stimulated with P. aeruginosa culture filtrate; activity change (cytotoxicity), % at 5 µM; AID 602141, 2011;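 active = corrected activity change at or below -50% at 5 µM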
HIF-2a block – HIF-2a reporter inhibitors, primary screen, luminescence, 786-0 RCC cells; actives 0.72% (n = 360,000); inhibition, % at 18.8 µM; 786-0 RCC cells HIF-2a reporter, luciferase luminescence, overnight;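 active = inhibition of the luminescence signal of 40% or more relative to plate controls, in a single-dose primary screen at 18.75 µM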
CF NFkB block – inhibitors of PAF-induced NF-kB signaling, primary screen, cell-based, GFP fluorescence, uHTS | KKLEB NF-kB-GFP reporter, GFP fluorescence overnight | inhibition, % at 5 µM | actives 0.86% (n = 360,000) | AID 588850, 2011;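 active = at least 50% inhibition at 5 µM, scaled per plate between neutral and stimulator controls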;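 note: PAF is a Pseudomonas aeruginosa culture filtrate used as stimulus; plate controls were PAF-stimulated DMSO wells for no effect and unstimulated DMSO wells for full effect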
Shn3 inh set2 – reduction of Shn3 3'UTR firefly luciferase signal, primary screen, Schnurri-3 inhibitor project, cell-based, Clone20 osteoblasts, set 2 | AID 588674, 2011 | Clone20 osteoblast Shn3 3'UTR firefly luciferase, 24 h | inhibition, % at 12.5 µM | actives 0.52% (n = 360,000);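 active = mean inhibition of at least 75% with every replicate also reaching 75%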;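 note: 0% = median of neutral control wells and 100% = pilot-screen positive control compound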
Starred values were filed as active, the others as inactive; . = not tested or not shown. A selection: hits, their analogues and other compounds. The true share with any hit is near 2.8%.

SMILES | Peg3 promoter | MITF TRPM1 inh | KKLEB cytotox | HIF-2a block | CF NFkB block | Shn3 inh set2
c1cnc2ccc(-c3ccc4ncccc4c3)cc2c1 | -188.6 | -32.1 | -32.9 | -56.1 | 58.2* | -14.8
CC12CCCC[C@@H]1CCC1C2CCC2(C)C1CC[C@@]2(O)CNCCO (stereo partly drawn) | 109.6* | -19.3 | -9.0 | 10.4 | 19.3 | 21.4
C#CCOCCOCCOCCNc1nc(N2CCN(C(=O)CCCCCCCCCCNC(=O)[C@H](CCCCN)n3cc(C[C@@H](C)CC)nn3)CC2)nc(N2CCN(C(=O)CCCCCCCCCCNC(=O)[C@H](CCCCN)n3cc(C[C@@H](C)CC)nn3)CC2)n1 | 104.8* | 40.7 | -28.0 | 23.6 | 8.6 | -15.8
CC12CCC(=O)C=C1CCC1C2C(O)CC2(C)C1CCC2(O)C(=O)CO (stereo not drawn) | -15.2 | -33.8 | 21.0 | 23.7 | 61.2* | -0.1
COc1cc(C(=O)Oc2c(CN3CCOCC3)cc(Cl)c3cccnc23)cc(OC)c1OC | 33.0 | 68.9* | -16.1 | 15.3 | 27.4 | 79.3
Oc1ccc(C[C@@H]2CNCCN2CCC23CC4CC(CC(C4)C2)C3)cc1 | 50.6* | 19.3 | -11.2 | 1.4 | 8.0 | -8.3
Cc1cc(C)c2c(-n3cccc3)nn(CC#N)c2n1 | 12.4 | -11.6 | -12.3 | 25.6 | 15.9 | -29.2
O=C1c2c(Br)c(Br)c(Br)c(Br)c2C(=O)N1c1ccccn1 | 52.2* | 27.5 | 3.8 | 39.9 | -4.7 | -2.9
CC(C)(C)NC(=O)c1ccc2nsnc2c1 | 6.0 | -6.7 | 2.9 | 7.8 | -12.1 | 9.3
Cc1cccc2sc(NNC(=O)c3cc(-c4cccs4)nc4ccccc34)nc12 | 55.8* | 30.2 | -11.6 | 5.9 | 33.2 | 13.2
Cc1cc(NC(=O)c2ccc3c(c2)OCCO3)ccc1NC(=O)c1cc2ccccc2o1 | -84.2 | -37.6 | -6.0 | -163.1 | 21.2 | 12.7
COC(=O)C[C@@H]1C[C@H]2c3cc(NC(=O)Nc4ccccc4F)ccc3O[C@H]2[C@H](CO)O1 | -1.2 | . | -13.3 | -29.6 | 7.3 | -12.3
O=C(CNc1cccc2ccccc12)N/N=C/C(Br)=C/c1ccccc1 | 27.8 | 9.6 | -5.1 | -36.2 | -2.6 | 90.5*
Cc1ccc(NC(=O)Cc2nnc(SCC(=O)NC3CCCC3)n2C)c(C)c1 | 7.8 | 6.4 | 5.3 | 14.2 | 2.6 | -5.4
CCOc1ccccc1CN1CCNC(=O)C1CC(=O)N(C)C1CCOCC1 (stereo not drawn) | -3.0 | 8.1 | -2.7 | 0.0 | 27.7 | -0.6
CCOC(=O)[C@@H]1[C@H]2COc3ccc(Br)cc3[C@@H]2N2C(=O)N(c3ccc(C)cc3)C(=O)[C@]12C | 2.2 | 7.1 | -10.8 | 10.6 | 0.7 | -5.2
CCS(=O)(=O)n1nc(-c2ccccc2)nc1SC | -61.5 | -21.1 | 4.4 | -105.0 | -0.3 | -16.1
CN(C)S(=O)(=O)c1cccc(N=c2scc(-c3ccc4c(c3)NC(=O)CO4)n2CC2CCCO2)c1 (stereo not drawn) | 34.9 | 1.3 | 8.4 | -10.8 | -8.9 | 86.3*
CCN1CCCC1CNC(=O)c1ccc2c(c1)NC(=O)/C(=C\c1ccc(C)cc1)S2 (stereo not drawn) | 102.5* | 80.8* | -13.1 | -2.3 | 9.5 | -9.9
O=C(NCc1ccon1)C1CCC(=O)N(CCc2cccc(F)c2)C1 (stereo not drawn) | 5.2 | 5.7 | 2.1 | 10.6 | -11.1 | 4.0
O=C(c1ccc([N+](=O)[O-])s1)N1CCc2ccccc21 | -95.1 | 30.2 | 9.8 | -38.6 | -8.3 | -16.3
CC1CC(NS(=O)(=O)c2cccs2)CC(C)(C)C1 (stereo not drawn) | 18.4 | -6.9 | 1.7 | 11.2 | 12.9 | -1.0
O=C(C=Cc1cccnc1)c1ccccc1 | 78.8* | 40.2 | 6.3 | -25.4 | -9.8 | -5.4
C(=N\Nc1nc(-c2ccccc2)cs1)/c1ccncc1 | -239.3 | -67.3 | 17.3 | -235.6 | -24.1 | -74.2
Cc1cc(C)nc(NC(=O)/C=C/c2ccccc2Cl)n1 | -98.0 | -12.7 | -4.3 | -137.0 | 5.0 | -32.4
Cc1cc(/C=C2\C(=N)N3C(SCc4ccccc4)=NSC3=NC2=O)c(C)n1Cc1ccccc1 | 9.8 | -10.2 | -52.7* | -15.5 | 30.2 | -6.6
